# Data as given in ChEMBL document CHEMBL1157539, “Thousands of chemical starting points for antimalarial lead identification” (Nature, 2010).
# Tested on: Plasmodium falciparum
# Assay: GSK_TCMDC: Inhibition of Plasmodium falciparum Dd2 in whole red blood cells, using parasite LDH activity as an index of growth. Test compounds present at 2uM
# Assay type: functional
row,SMILES,Inhibition [%]
1,CN(C)CC(O)C(c1ccccc1)c1cccc(Br)c1.Cl (centres undefined),9
2,O=C(Nc1ccc(-c2cccc(-c3nc4cc(C(F)(F)F)ccc4[nH]3)c2)cc1)c1csnn1,25
3,O=C(O)C(F)(F)F.Oc1ccc(CCNc2nc(NCCCOc3ccccc3-c3ccncc3)nc(N3CCNCC3)n2)cc1,0
4,CC(CN(C)C)C(=O)Nc1ccc(-c2cccc(-c3nc4ccccc4[nH]3)c2)cc1 (centres undefined),57

# Tested on: HepG2
# Assay: GSK_TCMDC: Percent inhibition of human HepG2 cell line. Test compounds present at 10uM.
# Assay type: functional
row,SMILES,Inhibition [%]
1,COc1cc2nc(N3CC(C)N(C(=O)Cc4ccc(-c5ccccc5)cc4)C(C)C3)nc(N)c2cc1OC (centres undefined),26
2,O=C(Nc1ccc(OC2CCN(Cc3ccsc3)C2)c(Cl)c1)c1ccc2ncccc2c1.O=C(O)C(F)(F)F (centres undefined),84
3,O=C(c1cccs1)N1CCN(c2ccc([N+](=O)[O-])c(NC3CC3)c2)CC1,0
4,Cn1c(NCc2cc(F)cc3c2OCOC3)nc2cc(Nc3ccnc(Nc4cccc(CS(C)(=O)=O)c4)n3)ccc21,0
5,Cc1cc(Nc2ccncc2)n2nc(C)c(-c3ccccc3Cl)c2n1,2
6,COc1cc2nc(SCC(C)C)n(CCCn3ccnc3)c(=N)c2cc1OC,15
7,CN1CCN(c2ccc(Nc3c4ccccc4nc4ccccc34)cc2)CC1,0
8,COc1cc2nc(-c3ccccc3)nc(N3CCN(C(=O)c4ccco4)CC3)c2cc1OC,0
9,COc1cccc(NC(=O)NC2CCN(c3ccnc(Nc4cc(OC)c(OC)c(OC)c4)n3)C2)c1 (centres undefined),8
10,CC[C@H](C)[C@H](NC(=O)[C@H](CC1CCCCC1)[C@H](CC)N(O)C=O)C(=O)Nc1ccccn1,14
